According to PubChem BioAssay (NCI):
The panel holds about 79,000 compounds, 15% with a hit somewhere; the sample as a whole holds those more often. Unmarked numbers belong to inactive results. The source made the active and inactive calls. Rule as the data show it: active = growth inhibition above about 70%; inactive = the rest.

Columns and labels:
[1] = NCI Yeast Anticancer Drug Screen. Data for the rad52 strain (AID 147);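 also: 0% = growth of vehicle-treated control cultures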; conditions: S. cerevisiae rad52 mutant growth inhibition, stronger effect = higher value
Method in brief: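 DNA repair-defective yeast; compound exposure; growth scored against vehicle controls.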

[2] = NCI Yeast Anticancer Drug Screen. Data for the wt1 strain (AID 149);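 also: 0% = growth of vehicle-treated wt1 cultures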; conditions: S. cerevisiae wt1 strain (SPY 50644) growth inhibition, stronger effect = higher value
Method in brief: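 The wt1 strain was treated with compounds, and growth was compared with vehicle-treated cultures to give inhibition.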

[3] = NCI Yeast Anticancer Drug Screen. Data for the mgt1 strain (AID 153); conditions: S. cerevisiae mgt1 mutant growth inhibition, stronger effect = higher value
Method in brief: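 Growth inhibition relative to vehicle controls was scored for the mgt1 yeast strain after compound exposure.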

[4] = NCI Yeast Anticancer Drug Screen. Data for the rad50 strain (AID 155);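 also: 0% = growth of vehicle-only cultures of the same strain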; conditions: S. cerevisiae rad50 strain growth inhibition, stronger effect = higher value
Method in brief: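 Cells are treated with compound, grown, and their growth is then scored against vehicle-only cultures of the same repair-deficient yeast strain.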

[5] = NCI Yeast Anticancer Drug Screen. Data for the mec2-1 strain (AID 157); conditions: S. cerevisiae mec2-1 strain, stronger effect = higher value
Method in brief: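 Growth inhibition is read against vehicle-treated controls after compound exposure of the mec2-1 yeast strain, which is defective in DNA damage repair or cell cycle control.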

[6] = NCI Yeast Anticancer Drug Screen. Data for the rad14 strain (AID 159);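 also: 0% = growth of vehicle-treated control cultures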; conditions: S. cerevisiae rad14 strain growth inhibition, stronger effect = higher value
Method in brief: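 Readout: yeast growth inhibition, referenced to vehicle-only cultures. Strain bears a defined alteration in DNA damage repair.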

[7] = NCI Yeast Anticancer Drug Screen. Data for the sgs1 mgt1 strain (AID 161);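 also: 0% = growth of cultures given vehicle only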; conditions: S. cerevisiae sgs1 mgt1 strain, stronger effect = higher value
Method in brief: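 Percent growth inhibition was derived by comparing compound-exposed mutant yeast with vehicle-exposed cultures. The strain carries alterations in DNA damage repair.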

[8] = NCI Yeast Anticancer Drug Screen. Data for the CLN2oe strain (AID 163);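 also: 0% = growth of vehicle-only control cultures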; conditions: S. cerevisiae CLN2oe strain, stronger effect = higher value
Method in brief: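 Compound-treated yeast; growth vs vehicle ctrl = % inhibition. Genetically altered strain (cell-cycle control).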

[9] = NCI Yeast Anticancer Drug Screen. Data for the cln2 rad14 strain (AID 165);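 also: 0% = growth equal to vehicle treated cultures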; conditions: S. cerevisiae cln2 rad14 strain, stronger effect = higher value
Method in brief: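 Growth inhibition, relative to vehicle-treated controls, is the read-out. The test organism is a yeast strain with defined genetic alterations, cln2 rad14.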

[10] = NCI Yeast Anticancer Drug Screen. Data for the bub3 strain (AID 167); conditions: S. cerevisiae bub3 mutant strain, stronger effect = higher value
Method in brief: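 Part of a panel of yeast mutants defective in DNA damage repair or cell cycle regulation. Each strain is grown with compound, and inhibition is calculated relative to solvent-treated cultures.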

[11] = NCI Yeast Anticancer Drug Screen. Data for the wt2 strain (AID 169);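 also: 0% = growth of vehicle-treated yeast cultures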; conditions: S. cerevisiae wt2 strain growth inhibition, stronger effect = higher value
Method in brief: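 Compound exposure of yeast; growth compared with vehicle controls; inhibition reported.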

[12] = NCI Yeast Anticancer Drug Screen. Data for the mlh1 strain (AID 171);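 also: 0% = growth of vehicle-treated control cultures of the same strain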; conditions: S. cerevisiae mlh1 strain growth inhibition, stronger effect = higher value
Method in brief: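 Compounds are applied to a genetically altered yeast strain, and its growth is compared with that of vehicle-treated cultures to give percent inhibition.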

[13] = NCI Yeast Anticancer Drug Screen. Data for the sgs1 strain (AID 173);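 also: 0% = growth of vehicle-only control cultures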; conditions: S. cerevisiae sgs1 mutant, stronger effect = higher value
Method in brief: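 Compounds applied to genetically altered yeast; growth compared with vehicle-treated cultures to give % inhibition.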

[14] = NCI Yeast Anticancer Drug Screen. Data for the mlh1 rad18 strain (AID 175); conditions: S. cerevisiae mlh1 rad18 strain growth inhibition, stronger effect = higher value
Method in brief: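 Cells of a genetically altered yeast strain, deficient in DNA damage repair, were treated with compound. Their growth was then compared with that of vehicle-treated cultures to give inhibition.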

[15] = NCI Yeast Anticancer Drug Screen. Data for the rad18 strain (AID 177); conditions: S. cerevisiae rad18 mutant growth inhibition, stronger effect = higher value
Method in brief: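 Compounds are applied to a repair-deficient yeast strain, and growth is compared with that of vehicle-treated cultures to give percent inhibition.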

[16] = at 5.0 µM (retest, dose inferred, filed as 0.5)
[17] = at 50.0 µM (retest, dose inferred, filed as 5.0)

Compound: CCCC(O)C1CC(C(C)C)CCC1C (stereo not drawn)
- growth inhibition ([1]; at 1.2 µM): 0%
- growth inhibition ([1]; at 3.7 µM): 1%
- growth inhibition ([1]; at 11.0 µM): 2%
- growth inhibition ([1]; at 33.0 µM): 7%
- growth inhibition ([1]; at 100.0 µM): 43%
- growth inhibition ([2]; at 1.2 µM): -1%
- growth inhibition ([2]; at 3.7 µM): 0%
- growth inhibition ([2]; at 11.0 µM): -1%
- growth inhibition ([2]; at 33.0 µM): 3%
- growth inhibition ([2]; at 100.0 µM): 75% (active)
- growth inhibition ([3]; at 1.2 µM): -2%
- growth inhibition ([3]; at 3.7 µM): 0%
- growth inhibition ([3]; at 11.0 µM): -1%
- growth inhibition ([3]; at 33.0 µM): 5%
- growth inhibition ([3]; at 100.0 µM): 96% (active)
- growth inhibition ([4]; at 1.2 µM): 0%
- growth inhibition ([4]; at 3.7 µM): -46%
- growth inhibition [4, 16]: 0%
- growth inhibition ([4]; at 11.0 µM): 25%
- growth inhibition ([4]; at 33.0 µM): 6%
- growth inhibition [4, 17]: 5%
- growth inhibition ([4]; at 50.0 µM): 31.4%
- growth inhibition ([4]; at 100.0 µM): 64%
- growth inhibition ([5]; at 1.2 µM): 0%
- growth inhibition ([5]; at 3.7 µM): 3%
- growth inhibition [5, 16]: 0%
- growth inhibition ([5]; at 11.0 µM): 5%
- growth inhibition ([5]; at 33.0 µM): 9%
- growth inhibition [5, 17]: 52%
- growth inhibition ([5]; at 50.0 µM): 75.5% (active)
- growth inhibition ([5]; at 100.0 µM): 96% (active)
- growth inhibition ([6]; at 1.2 µM): -1%
- growth inhibition ([6]; at 3.7 µM): 0%
- growth inhibition ([6]; at 11.0 µM): 4%
- growth inhibition ([6]; at 33.0 µM): 17%
- growth inhibition ([6]; at 100.0 µM): 99% (active)
- growth inhibition [7, 16]: -11%
- growth inhibition [7, 17]: 33%
- growth inhibition ([7]; at 50.0 µM): 24.8%
- growth inhibition ([8]; at 1.2 µM): -3%
- growth inhibition ([8]; at 3.7 µM): -3%
- growth inhibition ([8]; at 11.0 µM): 5%
- growth inhibition ([8]; at 33.0 µM): 4%
- growth inhibition ([8]; at 100.0 µM): 12%
- growth inhibition [9, 16]: 4%
- growth inhibition [9, 17]: 44%
- growth inhibition ([9]; at 50.0 µM): 92% (active)
- growth inhibition ([10]; at 1.2 µM): -3%
- growth inhibition ([10]; at 3.7 µM): -2%
- growth inhibition [10, 16]: -2%
- growth inhibition ([10]; at 11.0 µM): -3%
- growth inhibition ([10]; at 33.0 µM): 1%
- growth inhibition [10, 17]: 10%
- growth inhibition ([10]; at 50.0 µM): 92.3% (active)
- growth inhibition ([10]; at 100.0 µM): 98% (active)
- growth inhibition ([11]; at 1.2 µM): -1%
- growth inhibition ([11]; at 3.7 µM): 6%
- growth inhibition ([11]; at 11.0 µM): 0%
- growth inhibition ([11]; at 33.0 µM): 4%
- growth inhibition ([11]; at 100.0 µM): 74% (active)
- growth inhibition ([12]; at 1.2 µM): -2%
- growth inhibition ([12]; at 3.7 µM): 0%
- growth inhibition ([12]; at 11.0 µM): 3%
- growth inhibition ([12]; at 33.0 µM): 9%
- growth inhibition ([12]; at 100.0 µM): 95% (active)
- growth inhibition ([13]; at 1.2 µM): -2%
- growth inhibition ([13]; at 3.7 µM): -1%
- growth inhibition ([13]; at 11.0 µM): 4%
- growth inhibition ([13]; at 33.0 µM): 15%
- growth inhibition ([13]; at 100.0 µM): 94% (active)
- growth inhibition [14, 16]: -1%
- growth inhibition [14, 17]: 11%
- growth inhibition ([14]; at 50.0 µM): 55.9%
- growth inhibition ([15]; at 1.2 µM): 0%
- growth inhibition ([15]; at 3.7 µM): 1%
- growth inhibition ([15]; at 11.0 µM): 2%
- growth inhibition ([15]; at 33.0 µM): 9%
- growth inhibition ([15]; at 100.0 µM): 92% (active)
